About 13,000 (3.2%) of roughly 400,000 compounds were called active. Roughly 18% stayed inconclusive and do not appear here. The entries come from a sample that favours actives as a whole. Values without a mark were called inactive. Calls follow the shape of the dose curve; as a rule, active = well fitted cell-killing curve with a large enough effect; inconclusive = small, poorly fitted or top-dose-only effect, or effect the other way; inactive = flat fitted curve, though single readings scatter.
Assay: qHTS assay for MDR1-selective chemotherapeutics: Primary screen using the drug-selected MDR subline cells KB-V1; also: nearly all actives have a fitted effect of over 60% in size
Settings: KB-V1 MDR cells viability, CellTiter-Glo, 72 h; series mostly up to 46.1 µM; activity change, negative = cytotoxicity: at the top concentration
Excerpt: A prime difficulty in effectively treating cancer is the development of cellular resistance to multiple structurally unrelated anticancer drugs, a phenomenon known as multidrug resistance (MDR). […] Numerous strategies to overcome P-gp-mediated MDR have been explored, including the design of drugs that evade recognition and efflux, and development of inhibitors to block efflux and restore drug accumulation. […] An alternative approach is to exploit resistance by identifying drugs that target MDR cells over the non-resistant parental cells from which they were selected. […] The development of MDR1-selective agents represents a new strategy for resolving multidrug resistance, as it remains a long-standing clinical challenge for cancer chemotherapy.
Our goal is to identify compounds that selectively kill P-gp-expressing MDR cells. We will identify MDR1-selective compounds by comparing toxicity of compounds in the screening library against parental, drug-naive (KB-3-1) adenocarcinoma cells as well as their drug-selected MDR sub-line (KB-V1). The differential toxicity of compounds against these two cell lines will be used to identify MDR1-selective compounds, whose cytotoxicity is potentiated, rather than diminished, by P-gp expression. This assay will be utilized to conduct a quantitative high-throughput screen (qHTS) in collaboration with the NIH Chemical Genomics Center to identify selective agents, and probe hits arising from the screen will be validated using secondary assays and characterized through a well-established follow-up research program. This screen was run against the entire NCGC library collection of about 400,000 compounds.
NIH Molecular Libraries Probe Production Network [MLPCN]
NIH Chemical Genomics Center [NCGC]
PI: Michael Gottesman, National Cancer Institute, NIH
Briefly, 5 microL of media containing either KB-V1 cells (columns 1-2, 4-48) are dispensed into Greiner white, treated solid-bottom 1536-well assay plates (media-only control is added to column 3). Compounds are then transferred via Kalypsys pin tool equipped with 1536-pin array (10 nL slotted pins, V&P Scientific, San Diego, CA). Following addition of compound, the plates are incubated at 37 degrees C for 72 hours. CellTiter-Glo (2.5 µL/well) is then added, and the plates are read in a ViewLux reader (Perkin-Elmer, clear luminescence filter, 1 second exposure, 1x binning) following a 10 minute incubation. All cells are dispensed in DMEM phenol-red free media containing 10% FBS.
Library plates were screened starting from the lowest and proceeding to the highest concentration. Vehicle-only plates, with DMSO being pin-transferred to columns 5-48, will be inserted uniformly at the beginning and the end of each library in order to monitor and record any shifts in the background, which can be affected by reagent dispensers or loss in enzyme activity over time. Screening data will be corrected, normalized, and concentration-effect relationships will be derived by using publicly-available NCGC, NCATS curve fitting algorithms (http://ncgc.nih.gov/pub/openhts).
% is scaled to controls: 0 for no effect and ±100 for the full control effect; potency is read from the fitted curve at half-maximal effect.

Row | Structure (SMILES) | activity change, negative = cytotoxicity | Potency
1 | CCN1C(=O)NC(=O)C2(CCCC2)C1=O | -10.5% | 
2 | O=C1NC(=O)C(CCOc2ccccc2)(CCc2ccccc2)C(=O)N1 | -5.14% | 
3 | O=C(NCC1=C(c2ccc3ccccc3c2)C[C@@H]2CC[C@H]1N2Cc1ccco1)c1cccs1 | -8.15% | 
4 | C[C@]12CCC3C(CC[C@H]4[C@H](O)[C@H](O)CC[C@]34C)C1CCC2=O (stereo partly specified) | 12% | 
5 | CCCCC(=O)N/N=C/c1c(O)n(CCC2=CCCCC2)c(=O)[nH]c1=O | 9.8% | 
6 | CC(=O)NCC1=C(c2ccc3ccccc3c2)C[C@@H]2CC[C@H]1N2Cc1ccco1 | -2.27% | 
7 | COc1ccc2c(c1)NP(=S)(c1ccccc1)N2 (stereo unspecified) | 4.13% | 
8 | N#Cc1c(Cl)c(Cl)c(Cl)c(C#N)c1Cl | 8.82% | 
9 | Cc1ccc(N2C(=O)NC(=O)C(CCc3ccncc3)(Cc3cccc(Cl)c3Cl)C2=O)cc1 (stereo unspecified) | 0% | 
10 | CCCCCCCCCCCCn1ccc(=N)cc1 |  | 8.2 µM (active)
11 | O=C(CCN1CCCCC1)NCC(=O)Nc1ccc(Br)cc1C(=O)c1ccccc1 |  | 18.4 µM (active)
12 | CC(=O)Nc1ccccc1C(=O)OCC(=O)c1cccc2ccccc12 | 0% | 
13 | O=C1NCN(c2ccccc2)C12CCN(C(c1cccs1)c1nnnn1C1CCCCC1)CC2 (stereo unspecified) | -0.777% | 
14 | C[N+]12CN3CN(CN(C3)C1)C2 | 1.35% | 
15 | c1ccc2c(c1)[I+]c1ccccc1-2 |  | 16.4 µM (active)
16 | CC1([N+](=O)[O-])COP(=O)(Nc2ccc(F)cc2)OC1 (stereo unspecified) | -1.71% | 
17 | CN1CCN(C(=S)SCC(=O)Nc2ccc(Cl)cc2C(=O)c2ccccc2)CC1 |  | 5.17 µM (active)
18 | O=C(CCC(=O)N1C[C@H]2C[C@@H](C1)c1cccc(=O)n1C2)NCc1ccccc1C(F)(F)F | -0.253% | 
19 | Cc1ccccc1NC(=O)COC(=O)c1cc(C)n(C2CC2)c1C |  | 13 µM (active)
20 | N#Cc1ccc(Cn2cc(C(=O)c3ccco3)c3ccccc32)cc1 |  | 18.4 µM (active)
21 | CC1C2Cn3c(nc4ccccc43)C1N(C)O2 (stereo unspecified) | 10.3% | 

Row | Structure (SMILES) | activity change, negative = cytotoxicity | Potency
22 | Cc1cccc(NC(=O)OC2CN3CCC2CC3)c1 (stereo unspecified) | -1.06% | 
23 | O=C(N/N=C/c1c(O)n(Cc2ccccc2)c(=O)[nH]c1=O)c1ccccc1 | 3.77% | 
24 | CCn1cc(CN2CCCC(C(=O)c3cccc(C(F)(F)F)c3)C2)cn1 (stereo unspecified) | 4.08% | 
25 | CC(CC(C#N)(c1ccccc1)c1ccccc1)N1CCCCC1 (stereo unspecified) | -5.22% | 
26 | COc1cccc(C(=O)N2C[C@H]3C[C@@H](C2)c2cccc(=O)n2C3)c1 | 14.6% | 
27 | O=c1c2ccccc2[nH]c(=S)n1-c1cccc(Cl)c1 | -10.3% | 
28 | CN(C)CCCN=Cc1c(O)n(Cc2ccco2)c(=O)[nH]c1=O | -0.606% | 
29 | O=C1C2CCN(CC2)C1(CO)CO | 15.5% | 
30 | CC1CCC(N(C)C2CCN(C)CC2)CC1 (stereo unspecified) | 4.09% | 
31 | O=C(Nc1cccc2ccccc12)N1CCC2(CC1)OCCO2 | 12.5% | 
32 | COC(=O)CN(CCCl)P1(=O)OCCCN1CCCl (stereo unspecified) | -18.1% | 
33 | CC(C)(C)c1ccc(CN2C(=O)CN=C(c3ccccc3)c3ccccc32)cc1 |  | 16.4 µM (active)
34 | CC(C)c1ccc(OCC(=O)N2CCCN(C)CC2)cc1 | -16.3% | 
35 | CCC(=NCCCO)c1c(O)n(-c2ccc(OC)cc2)c(=O)[nH]c1=O | -9.87% | 
36 | CC(=O)OC1C2(CC3N4C(=O)C5(CO)SSC4(CC31O)C(=O)N5C)OC(C)C(C)(C)C2=O (stereo unspecified) |  | 2.31 µM (active)
37 | N[C@@H](Cc1c[nH]c2ccccc12)c1nnc(SCc2c(F)cccc2Cl)o1 |  | 18.4 µM (active)
38 | CCCCn1c(O)c(C(CC)=NCc2ccco2)c(=O)[nH]c1=O |  | 20.6 µM (active)
39 | CCCOC(=O)C1C2c3ccccc3C(c3ccccc32)C1C(=O)O (stereo unspecified) | 5.49% | 
40 | c1cc2c(cc1C1OCC3C(c4ccc5c(c4)OCO5)OCC13)OCO2 (stereo unspecified) | 0% | 
41 | CSCCC(c1nnnn1C(C)(C)C)N1CCC(n2c(=O)[nH]c3ccccc32)CC1 (stereo unspecified) | -15.9% | 
42 | Cc1cc(-c2ccc(N)c(C)c2)ccc1N | -4.88% | 

Row | Structure (SMILES) | activity change, negative = cytotoxicity | Potency
43 | O=c1c2ccccc2nc(CBr)n1-c1ccc(Cl)cc1 | -12% | 
44 | CC(C)(C)c1ccc(OC(=O)N2CCCCC2)cc1 | 17.3% | 
45 | CC/C(=N\NC(=O)c1ccccc1O)c1c(O)n(Cc2ccccc2)c(=O)[nH]c1=O | 0.222% | 
46 | Cn1cc(C(=O)OCC(=O)N2CCCC2)c2ccccc21 |  | 23.1 µM (active)
47 | S=C(NCCc1ccccc1)N1Cc2cc(N3CCOCC3)ccc2-n2nncc2C1 | -17% | 
48 | CC(=O)C1(O)CCC2C3CCC4=C(Cl)C(=O)CCC4(C)C3CCC21C (stereo unspecified) | -9.43% | 
49 | O=C(c1ccccc1[N+](=O)[O-])N1CCC2(CC1)OCCO2 | 0% | 
50 | O=C(c1cc2nc(-c3ccccc3)cc(-c3ccccc3)n2n1)N1CCC2(CC1)OCCO2 |  | 25.9 µM (active)
51 | Cc1ccc(Cn2nnnc2CN2CCC(n3nnc4ccccc43)CC2)cc1 |  | 5.8 µM (active)
52 | O=C1CC(=O)N(Cc2ccccc2)C(=O)N1CCCCCCN1C(=O)CC(=O)N(Cc2ccccc2)C1=O | -0.0512% | 
53 | CCc1ccc(OCC(=O)N2CCN(CC(=O)Nc3ccccc3Cl)CC2)cc1 | 1.08% | 
54 | c1ccc(N2Cc3ccccc3-n3nncc3C2)nc1 | 3.38% | 
55 | CCCCCn1c(=O)c(C(=O)NCc2ccccn2)c(O)c2ccccc21 |  | 14.6 µM (active)
56 | Cc1cccc(OP(=O)(Oc2cccc(C)c2)OC(c2ccccc2)C(F)(F)F)c1 (stereo unspecified) | -8.19% | 
57 | c1cc2c(c(NC3=NCCCS3)c1)CCCC2 | -16.7% | 
58 | CC12CCC(O)CC1CCC1C2CCC2(C)C(C(=O)CC(O)C(F)(F)F)CCC12 (stereo unspecified) |  | 23.1 µM (active)
59 | C[C@]12CC[C@H](O)C[C@H]1CC[C@@H]1C2CC[C@]2(C)[C@@H](C3=CC(=O)OC3)[C@@H](O)C[C@]12O (stereo partly specified) |  | 6.51 µM (active)
60 | COc1cc(C(=O)N2Cc3ccc(Br)cc3-n3nncc3C2)cc(OC)c1OC | -27.6% | 
61 | Cc1cc(C(=O)OCC(=O)Nc2c(F)cccc2F)c(C)n1C1CC1 | 13.9% | 
62 | CN(C)C(=O)Oc1ccc2c(c1)O/C(=C\c1ccccc1)C2=O | 27.1% | 
63 | COC(=O)C1=C(c2ccc(-c3ccccc3)c(F)c2)C[C@@H]2CC[C@H]1N2C(=O)NCc1ccc(F)cc1 |  | 20.6 µM (active)

Row | Structure (SMILES) | activity change, negative = cytotoxicity | Potency
64 | O=c1[nH]c2ccccc2n1C1CCN(C(c2ccnc3ccccc23)c2nnnn2Cc2ccccc2)CC1 (stereo unspecified) | -0.478% | 
65 | c1ccc(C(CN2CCCCC2)c2ccccc2)cc1 | 3.49% | 
66 | Cc1ccc(OC(=O)N(C)C[C@@H]2OCc3cnnn3CCCC(=O)N([C@H](C)CO)C[C@@H]2C)cc1 | 5.62% | 
67 | OCC#CC[N+]1(CC#Cc2ccccc2)CCCC1 | 26.7% | 
68 | C[C@]12CCC3C(CC[C@H]4C[C@@H](O)CC[C@]34C)C1C[C@@H](O)[C@H]2O (stereo partly specified) | 16% | 
69 | CCOC(=O)CC(SP1(=S)OCC2(CCCCO2)C(C2CCCCO2)O1)C(=O)OCC (stereo unspecified) | -5.39% | 
70 | O=P(OC1=CCCCC1)(c1ccccc1)c1ccccc1 | 0.378% | 
71 | CCC(C)n1c(O)c(/C=N/Nc2nc3c(c(=O)n(C)c(=O)n3C)n2C)c(=O)[nH]c1=S (stereo unspecified) | -12.1% | 
72 | Cc1ccc(-c2cc(C(=O)N3CCC4(CC3)OCCO4)no2)cc1 | 0% | 
73 | NC(=O)Cn1cc(C(=O)c2ccccc2F)c2ccccc21 | 0% | 
74 | COc1ccc(NC(=O)N2Cc3ccccc3-n3nncc3C2)cc1 | 0.781% | 
75 | COC(=O)C1=C(c2ccc(F)cc2OCc2ccccc2)C[C@@H]2CC[C@H]1N2C(=O)NCc1ccc(C(C)(C)C)cc1 |  | inactive
76 | CC(C)Nc1nc(Cl)nc(NC(C)C)n1 | 0% | 
77 | CC1CC=CCC12C(=O)NC(=S)NC2=O (stereo unspecified) | 26.6% | 
78 | Cc1nn(-c2ccccc2)c(C)c1NC(=O)COC(=O)Cc1ccccc1 | -1.45% | 
79 | C[C@H]1CN([C@@H](C)CO)C(=O)CCCn2nncc2CO[C@H]1CN(C)C(=O)Oc1ccccc1 | 90.2% | 
80 | COC1=C[C@@H]2[C@@H]3Cc4ccc(OC)c(O)c4[C@]2(CCN3C)CC1=O | -0.303% | 
81 | CC(=NCC1CCCO1)c1c(O)n(-c2ccccc2)c(=O)[nH]c1=O (stereo unspecified) | 20.8% | 
